Bioassay records (PubChem BioAssay)
DT40 TDP1 no CPT – qHTS for Inhibitors of human tyrosyl-DNA phosphodiesterase 1 (TDP1): qHTS in cells in absence of CPT | DT40 Tdp1-/- hTDP1 cells, no CPT, ATP luminescence, 48 h | Potency, µM (doses to about 46.2 µM), actives largely listed as inhibitors | hit rate 15% among 420,000 | AID 686978, 2013; also: nearly all actives have a fitted effect of over 55% in size
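Stably hTDP1-transfected Tdp1-null chicken DT40 cells were treated with library compounds minus camptothecin and grown for at least 48 hr at 37 °C, after which cellular ATP was quantified by luminescence.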
HT1080 IDH1KD tx – HT-1080 IDH1 knockdown cell toxicity (counter line) | hit rate 2% among 360,000 | HT-1080 IDH1 knockdown viability, ATP luminescence, 48 h | AID 686971 | Potency, µM (titrated, usually from 46.1 µM), hits mostly cytotoxic
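Luminescent ATP read-out (CellTiter-Glo, 10 min at room temperature) after 48 h compound exposure at 37 °C gave viability of IDH1-knockdown HT-1080 cells. Activity was normalised to DMSO and cell-free wells, then fitted as concentration-response curves.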
HepG2 tox – counter-screen for TGF-b inhibitors: cytotoxicity in HepG2 cells; hit rate 0.76% among 410,000; Potency, µM (doses to about 46.1 µM), actives largely listed as cytotoxic; HepG2 CAGA-GFP viability, ATP luminescence, 18 h; AID 588856
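CellTiter-Glo luminescence gave cytotoxicity after 18 hours at 37 degrees C. The cells were HepG2 CAGA-GFP in 1% FBS DMEM, stimulated with 500 pg/mL TGF-beta after compound addition. %Activity was normalised to no-cell wells (complete cell-killing) and DMSO (no toxicity), and curves were fitted and classified.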
TDP1 cell CPT – growth inhibition of DT40 Tdp1-/-;hTDP1 cells with camptothecin (screen for TDP1 inhibitors) | chicken DT40 Tdp1-/-;hTDP1 cells + 20 nM CPT, ATP luminescence, 48 h | Potency, µM (top dose mostly 46.2 µM), most hits filed as inhibitors | hit rate 12% among 420,000; also: nearly all actives have a fitted effect of over 55% in size
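Cell growth measured by CellTiter-Glo luminescence after a minimum 48 h, 37 C compound exposure with 20 nM CPT in Tdp1-knockout DT40 cells stably expressing hTDP1, seeded 400/well; qHTS titration format.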
HT1080NT lethal – kills 2HG-producing HT-1080-NT fibrosarcoma cells; AID 686970; Potency, µM (highest dose often 46.1 µM), hits mostly cytotoxic; hit rate 1.6% among 360,000; HT-1080-NT fibrosarcoma viability, CellTiter-Glo ATP luminescence, 48 h;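 also: NT is the 2HG producing partner of a matched IDH1 knockdown line; nearly all actives have a fitted effect of over 55% in size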
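Viability of the 2HG-overproducing fibrosarcoma line after 48 hours of compound exposure at 37 degrees C was determined by luminescence with CellTiter-Glo, and concentration-effect curves were then fitted and categorized.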
TGFb inhibitor – inhibitors of TGF-b signaling. Potency, µM (series often up to 46.1 µM), most hits filed as inhibitors. HepG2 CAGA-GFP TGF-b/SMAD3 reporter, GFP fluorescence, 18 h; TGF-beta stimulated, 500 pg/mL final. hit rate 1.2% among 410,000. AID 588855; also: nearly all actives have a fitted effect of over 65% in size
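HEPG2 CAGA-GFP, 1000 cells/well; 2 h settle, 37 C; cpd via pin tool; TGF-b 500 pg/mL final; 18 h, 37 C; GFP imaging ex488/em500-530; %Activity normalised to -TGF-b and +DMSO controls; CRC fit, curve class.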
Hits are given with their value; – = inactive; ? = inconclusive; · = no result shown; ! = not active in a repeat; [ ] = another dose, or the depositor's remark. An excerpt weighted towards active compounds, which were near 17% of everything screened. Calls follow the shape of the dose curve; as a rule, active = well fitted curve in the direction sought with a large enough effect; inconclusive = small, poorly fitted or top-dose-only effect, or another doubt; inactive = no such curve, though single readings can be large; an effect the other way counts as inactive or inconclusive.

SMILES	DT40 TDP1 no CPT	HT1080 IDH1KD tx	HepG2 tox	TDP1 cell CPT	HT1080NT lethal	TGFb inhibitor
CN(C(=O)CSc1nc2scc(-c3ccccc3)c2c(=O)[nH]1)c1ccccc1	?	–	–	?	–	?
COc1ccc(Nc2cccc3ccccc23)cc1	?	–	–	?	–	?
COc1ccc(NC(=O)c2cnn(-c3ccc(F)cc3F)c2C2CCN(C(=O)OC(C)(C)C)CC2)cc1Cl	18µM	·	–	?	·	?
COc1ccc(CSc2ccc(S(=O)(=O)N3CCCCC3)cn2)cc1F	–	–	–	–	–	–
O=C(O)c1ccc(/C=N\Nc2ccc(S(=O)(=O)N3CCOCC3)cc2[N+](=O)[O-])cc1	–	–	–	–	–	–
CN(Cc1c(C(=O)N2CCCCCCC2)nc2ccc(Cl)cn12)C1CCOC1 (stereo not drawn)	–	–	–	–	–	–
COc1ccc2cc(C3CC(c4ccco4)=NN3S(=O)(=O)c3ccccc3)c(Cl)nc2c1 (stereo not drawn)	14.6µM	–	–	?	–	–
Cc1ccc(NS(=O)(=O)c2ccc(C(=O)NC3CCN(Cc4ccccc4)CC3)cc2)cc1	15µM	–	–	15µM	?	?
N#Cc1c2n(c(=S)n(-c3ccc(OC(F)F)cc3)c1=O)CCCCC2	?	–	–	–	–	–
Cc1cccc(C)c1NC(=O)CN(C)C(=O)C1CCN(c2ncnc3sc(C)c(C)c23)CC1	?	–	–	?	–	–
O=c1oc2ccccc2c(O)c1/C=C1\C=Nc2ccccc21	7.31µM	25.9µM	–	8.2µM	?	–
CC(C)(C)OC(=O)N1CCC(c2c(C(=O)NCc3ccc4c(c3)OCO4)cnn2-c2ccc(F)cc2F)CC1	–	·	–	?	·	13µM
CCCCC(CC)CO (stereo not drawn)	–	–	–	?	–	–
Cc1ccccc1C1C(C#N)=C2N=C(N)c3c(sc4c3CCCCC4)N2C2=C1C(=O)CC(C)(C)C2 (stereo not drawn)	?	–	–	18µM	–	–
COc1cccc(C(NC(C)=O)c2nc(-c3cccc(C#N)c3)cs2)c1 (stereo not drawn)	?	–	–	29µM	–	–
c1ccc(Cn2nnnc2C(c2cccs2)N2CCc3ccccc3C2)cc1 (stereo not drawn)	29µM	?	–	?	?	?
C=CC[n+]1ccnc2ccccc21	?	·	–	5µM	·	?
N#C/C(=C(/O)c1ccc2c(c1)OCO2)c1nc2cc(C(F)(F)F)ccc2s1	15µM	?	–	10µM	?	?
O=C(NCc1ccccc1)C1c2ccccc2OCC(=O)N1Cc1cccnc1 (stereo not drawn)	–	–	·	–	–	·
O=C(Nc1nc(-c2ccc(Cl)s2)cs1)c1cccs1	18µM	?	–	23µM	?	?
Cc1cc2c(cc1C)-n1nnnc1C(N1CCN(CC(=O)NC(C)C)CC1)C(=O)N2 (stereo not drawn)	–	–	·	?	–	·
COCCNC(=O)Cc1c(C)c2c(cc(C)c3c(C(C)(C)C)coc32)oc1=O	15µM	8.2µM	–	9.2µM	6.5µM	–
COc1cc(/C(C#N)=C/c2cccc3ccccc23)c([N+](=O)[O-])cc1OC	–	?	–	?	–	–
O=CC(=O)c1ccc(Br)cc1	?	·	–	?	·	–
CCOC(=O)C1(Cc2cccc(F)c2)CCN(Cc2ccc(COC)o2)CC1	21µM	–	–	23µM	–	–
SMILES	DT40 TDP1 no CPT	HT1080 IDH1KD tx	HepG2 tox	TDP1 cell CPT	HT1080NT lethal	TGFb inhibitor
[O-][N+](=NC1C=Cc2ccccc21)C1C=Cc2ccccc21 (stereo not drawn)	–	·	–	–	·	–
COc1ccc(-c2[nH]ncc2/C=N\NC(=O)c2ccc(C(C)(C)C)cc2)cc1OC	25.9µM	?	–	?	–	–
COc1ccc(C(O)c2nc(-c3cccc(O)c3)cs2)cc1 (stereo not drawn)	?	–	–	?	–	–
COCCCNC(=O)C(=O)N/N=C/c1ccc(OCC(=O)Nc2cccc(Cl)c2C)c(OC)c1	–	–	–	–	–	–
CC(C)(C)c1nnc(N/N=C/c2ccccc2O)n(N)c1=O	1µM	?	–	0.65µM	?	–
CCN(CC)S(=O)(=O)c1ccc2c(c1)N(CC(=O)N1CCN(c3cccc(Cl)c3)CC1)C(=O)CO2	?	·	–	16µM	·	?
COc1ccc(N(CC(=O)NCCSC2CCCCC2)S(C)(=O)=O)c(OC)c1	–	–	–	?	–	–
O=C(c1cccc(S(=O)(=O)N2CCN(c3ccc(F)cc3)CC2)c1)N1CCN(c2ccccc2O)CC1	?	–	–	?	–	?
COc1cccc([C@@H]2Oc3ccc(OC)cc3C(=O)[C@H]2O)c1	11.6µM	–	–	6.51µM	?	?
Cc1ccc(S(=O)(=O)N2CCN(C(=O)COC(=O)/C=C/c3cccc([N+](=O)[O-])c3)CC2)c(C)c1	16µM	–	–	9.2µM	–	–
Cc1ccc(-c2c(C3C4C=CCC(C)C4C(=O)N3Cc3ccccc3)ccc3ccccc23)cc1 (stereo not drawn)	·	·	–	·	·	–
CN(Cc1ccccc1F)C(=O)COc1ccc(C(=O)c2ccccc2)cc1	21µM	–	–	23µM	–	?
O=C(NCc1nnc(SCC(=O)N2CCOCC2)o1)c1c(F)cccc1Cl	–	–	–	–	–	–
COc1ccc(N2CC(C(=O)Nc3ccccc3N3CCCC3)CC2=O)c(OC)c1 (stereo not drawn)	4.6µM	23µM	–	2.9µM	?	?
CC(C)(Oc1ccc(Cl)cc1)C(=O)NCC(c1ccco1)N1CCCCC1 (stereo not drawn)	18.4µM	–	–	20.6µM	–	?
O=C(NCCc1ccccc1)[C@@H]1CC=C[C@@H]2CCN(C3CCCCC3)C(=O)[C@@H]21	?	–	–	20µM!	–	–
Cc1cccc(NC(=O)CNC(=O)COc2ccc(-c3ccc(C#N)cc3)cc2)c1C	13µM	–	–	–	–	–
COc1cc(-c2n[nH]c(=S)n2/N=C/c2cccn2C)cc(OC)c1OC	18µM	–	–	?	–	–
CCOC(=O)c1sc(N2C(=O)C(O)=C(C(=O)c3ccc(C)o3)C2c2cccc([N+](=O)[O-])c2)nc1C (stereo not drawn)	?	–	–	–	–	–
O=C(CC1SC(=Nc2ccccc2)N(CCO)C1=O)Nc1ccccc1 (stereo not drawn)	–	–	–	–	–	–
O=C(CCSc1ccccn1)Nc1ccc(Br)cc1	?	–	–	–	–	–
